Test results from PubChem BioAssay (NCI).
The panel holds about 83,000 compounds, 20% with a hit somewhere; the sample as a whole holds those more often.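 Each cell line was grown in a 96-well plate and treated with one concentration of compound for 48 hours. Values below 10 were considered active.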 A number with no mark means an inactive call. Activity calls are given as the source filed them.

Key:
Test in all cases: NCI-60 one-dose screen, 48 h (100 = growth as untreated, 0 = no growth, -100 = all killed)
Settings in all cases: 10 µM unless noted
T-47D breast = system: T-47D breast
BT-549 breast = system: BT-549 breast
MDA-MB-435 melanoma = system: MDA-MB-435 melanoma
SW-620 colon = system: SW-620 colon
MCF7 breast = system: MCF7 breast
HCT-116 colon = system: HCT-116 colon
HCC-2998 colon = system: HCC-2998 colon
KM12 colon = system: KM12 colon

SMILES	growth (T-47D breast)	growth (BT-549 breast)	growth (MDA-MB-435 melanoma)	growth (SW-620 colon)	growth (MCF7 breast)	growth (HCT-116 colon)	growth (HCC-2998 colon)	growth (KM12 colon)
C#CCOc1ccc2ncnc(Nc3ccc(NC(=O)C=C)cc3)c2c1	4.07% (active)	-28.7% (active)	-18.9% (active)	-45.8% (active)	-10.4% (active)	-79.9% (active)	82.2%	8.91% (active)
COc1ccc2[nH]c(C(=O)N3CCN(C(=O)OCc4ccc5c(Cl)cc(Cl)c(O)c5n4)CC3)cc2c1	-57.5% (active)	-69.3% (active)	-91% (active)	-81.9% (active)	-55.7% (active)	-92.2% (active)	-86.7% (active)	-62.3% (active)
O=C1C(Cl)=C(NCCCCCCNC2=C(Cl)C(=O)c3ccccc3C2=O)C(=O)c2ccccc21	90.7%	91.2%	79.4%	73.3%	81.6%	88%	103%	98.1%
CCCCCCCCCCCCCCCCOCCCOP(=O)(O)C1CCCN(O)C1=O (stereo not given)	43.2%	32.2%	14.3%	20.9%	18.5%	14.5%	3.73% (active)	7.79% (active)
Cc1ccc(C)n1-c1ccccc1-n1c(C)ccc1C	91.2%	104%	94.1%	139%	101%	104%	115%	117%
O=C(Nc1cccc(Cl)c1)Nc1cccc(Cn2c(=O)[nH]c3ccc(Oc4ncccn4)cc3c2=O)c1	16.3%	48%	42.6%	72.3%	35.8%	22.9%	69.7%	29.5%
COc1cc2ncnc(Nc3ccc(S(=O)(=O)Nc4cc(C)on4)cc3)c2cc1OCCCN1CCN(c2ccc(F)cc2)CC1	89.6%	119%	105%	100%	96.8%	108%	115%	107%
COc1cc(-c2nc3sccn3c2-c2ccnc(NCCNS(=O)(=O)c3ccccc3)n2)ccc1F	14.3%	67.8%	26%	86.4%	37.9%	42.6%	96.5%	17.1%
CN(C)Cc1ccc(O)c(C(=O)O)c1	109%	112%	107%	106%	107%	109%	109%	108%
Cc1ccc(C2=Nc3c(N)ncnc3NC(c3cccc(Nc4ccnc5cc(C(F)(F)F)ccc45)c3)C2)cc1 (stereo not given)	38.4%	53.6%	-55.4% (active)	12.3%	8.09% (active)	12.6%	31%	15.9%
COc1cc2oc(-c3cccc(NC(=O)c4ccccc4)c3)cc(=O)c2c(OC)c1OC	50.2%	74.1%	80.7%	91.5%	77.3%	67.7%	87.8%	64.4%
N=C(N)c1ccc(-c2ccc(-c3ccc(Cl)cc3Cl)s2)cc1	47.2%	100%	-2.28% (active)	-52.1% (active)	-65.4% (active)	-60.1% (active)	-65.9% (active)	-87.3% (active)
Cn1ccnc1C(=O)/C=C/c1ccc(C(=O)Nc2ccccc2O)cc1	2.47% (active)	28.4%	69.3%	10.3%	10.2%	11.6%	82.7%	15.2%
CN(C)S(=O)(=O)c1cccc(C(=O)Nc2nc(-c3ccc(F)c(F)c3)cs2)c1	19.7%	52.5%	83.3%	93.9%	48.4%	57.6%	88.1%	97.4%
CCOC(=O)C1=C(C)NC(=O)NC1c1c(Cl)n(CCCl)c2ccccc12 (stereo not given)	101%	92%	101%	96.8%	98.7%	95.1%	96.3%	97.4%
CCCCCN1C(=O)/C(=c2\sc3n(c2=O)C2C(NN=3)N(CC)C(=O)N2CC)c2ccccc21 (stereo not given)	23.3%	19.5%	-60.1% (active)	-42.1% (active)	12%	-72.1% (active)	-17.1% (active)	-52.9% (active)
CC(C)C1=NOC(=O)C1=Cc1cn(-c2ccccc2)nc1-c1ccc(F)cc1		121%	77.4%	61.2%	50.8%	32.4%	79.8%	69.7%
COc1ccc(Nc2nc(-c3cc(O)c(C)c(C)c3O)cs2)cc1		79.1%	7.82% (active)	70.6%	47.1%	82.5%	110%	23.7%
C=CC(=O)N1CCN(c2cccc(Oc3nccc(Nc4nnc(-c5ccc(Br)cc5)s4)n3)c2)CC1		67.1%	-5.55% (active)	35.2%	35.9%	58.4%	89.9%	43.8%
C#COc1cccc(Nc2c(C#N)cnc3ncc(NC(=O)CCl)cc23)c1		40.3% [6.25 µM]	41.4% [6.25 µM]	9.61% [6.25 µM] (active)	5.39% [6.25 µM] (active)	-3.66% [6.25 µM] (active)	31.7% [6.25 µM]	31.4% [6.25 µM]
COC(=O)C1Cc2ccccc2CN1C(=O)c1ccc2c(c1)Cc1ccccc1-2 (stereo not given)		28.3% [50 µM]	24.9% [50 µM]	51.2% [50 µM]	16.7% [50 µM]	30.2% [50 µM]	67.7% [50 µM]	34.2% [50 µM]
CCCC/C=C/[C@@H]1C[C@H]1CCO		96.8%	102%	102%	87.5%	90.6%	102%	103%
O=C(Nc1nc2cc(C(=O)N3CCN(C(c4ccccc4)c4ccccc4)CC3)ccc2o1)c1ccc(NC2CCCCC2)c([N+](=O)[O-])c1		83.4%	64.9%	44.3%	50.2%	40.9%	62.2%	51.4%
CCOC(=O)C(=O)C(C(=O)OCC)c1ccccc1 (stereo not given)		97.3%	101%	103%	101%	96.2%	114%	107%
CCOC(=O)c1c(C(=O)c2cn(C)c3ccc(Br)cc23)c(-c2cn(C)c3ccc(Br)cc23)n(NC(=O)OC(C)(C)C)c1C		39.2% [100 µM]	96.5% [100 µM]	91.8% [100 µM]	78.3% [100 µM]	54% [100 µM]	111% [100 µM]	89.4% [100 µM]
Cc1sc2nc(NCCc3c[nH]c4ccc(Cl)cc34)[nH]c(=O)c2c1C		74.2%	39.7%	9.09% (active)	32.2%	24.5%	21.5%	1.89% (active)
Nc1c(C(=O)Nc2ccccc2C(F)(F)F)sc2nc3c(cc12)CCC3		115%	92.8%	96%	95.8%	107%	94.6%	113%
